# Assay outcomes (PubChem BioAssay)
# Shown are actives, neighbours in structure and some others; about 3.8% of the full set was active somewhere.
# tim10-1 inh: tim10-1 yeast growth inhibition; S. cerevisiae tim10-1 ts strain growth, BacTiter-Glo, 24 h; inhibition, % at 20 µM; hit rate 2.2% among 330,000; AID 463190;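 active = inhibition of at least 40%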;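 also: mutant grown at 25 °C; 0% = DMSO wells with yeast and 100% = wells holding no yeast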
# TIM10 inh: TIM10 yeast growth inhibition; S. cerevisiae TIM10 strain growth, BacTiter-Glo luminescence, 24 h; hit rate 1.4% among 330,000; inhibition, % at 10 µM; AID 463195;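 active = inhibition of 40% or more at the single tested concentration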;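 also: wild-type TIM10 isogenic control strain grown at permissive 25 °C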
# PfHsp90 set2: growth inhibition of yeast expressing Plasmodium Hsp90; AID 504621; S. cerevisiae expressing PfHsp90, BacTiter-Glo ATP, 48 h; yeast lacking PDR1 and PDR3 efflux regulators; hit rate 0.32% among 310,000; inhibition, % at 9.4 µM;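 active = every replicate shows inhibition above about 80%, whatever the replicate mean, limit read from the data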;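 also: 0% = DMSO neutral controls and 100% = 20 µM radicicol positive controls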
# tim23-1 inh: tim23-1 yeast growth inhibition; S. cerevisiae tim23-1 growth, BacTiter-Glo luminescence, 24 h; inhibition, % at 20 µM; hit rate 1.3% among 330,000;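 active = growth inhibition of the mutant yeast at or above 50%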;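 also: temperature-sensitive mutant grown at 25 °C; plate controls were DMSO-treated mutant yeast for no effect and medium wells lacking yeast for full effect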
# B2AR ag: activates human beta-2 adrenergic receptor causing internalization; Am2.2-beta2AR cells, FAP receptor internalization, flow cytometry; response, % (test concentration not listed); hit rate 0.43% among 340,000;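 active = response above a set limit, near 3 SD of response in nonfluorescent compounds, cut at about 42% in these data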
# Target sequence (P07550 whole entry, looked up): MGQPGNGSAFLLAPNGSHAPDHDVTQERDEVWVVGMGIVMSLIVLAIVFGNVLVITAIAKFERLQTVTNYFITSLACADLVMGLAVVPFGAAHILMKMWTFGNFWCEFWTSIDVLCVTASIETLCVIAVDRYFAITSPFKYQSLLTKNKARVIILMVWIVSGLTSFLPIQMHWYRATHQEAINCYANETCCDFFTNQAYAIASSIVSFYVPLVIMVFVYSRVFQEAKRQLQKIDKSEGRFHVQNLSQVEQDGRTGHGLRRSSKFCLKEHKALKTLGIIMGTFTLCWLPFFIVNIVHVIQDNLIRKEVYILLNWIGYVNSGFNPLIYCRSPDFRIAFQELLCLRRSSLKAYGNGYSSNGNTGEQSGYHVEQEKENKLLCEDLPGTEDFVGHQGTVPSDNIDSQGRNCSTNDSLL
# tim10-1 confirm: tim10-1 yeast growth inhibition, confirmed | shares compounds with tim10-1 inh | S. cerevisiae tim10-1 ts strain growth, BacTiter-Glo, 24 h | inhibition, % at 20 µM | hit rate 56% among 7,400 | AID 463213;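 active = inhibition of yeast growth at or above a set limit in either of two repeat tests at 20 µM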;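 also: tim10-1 mutant grown at permissive 25 °C to find synthetic lethal compounds; 0% = DMSO yeast wells and 100% = medium wells without yeast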
# An asterisk follows results filed as active; / = no result shown.
SMILES,tim10-1 inh,TIM10 inh,PfHsp90 set2,tim23-1 inh,B2AR ag,tim10-1 confirm
O=C(N/N=C/c1ccc([N+](=O)[O-])o1)c1cc(-c2ccc(-c3ccccc3)cc2)nc2ccccc12,56*,38,4,32,17,42*
COc1ccc(N(C(=O)CCl)C(C(=O)NC2CCCCC2)c2cccnc2)cc1 (stereo unspecified),41*,33,0,31,18,32*
CN(C(=O)c1cccc(NC(=O)Cc2cccc(NC(=O)C3CCCN(C(=O)C4CCC4)C3)c2)c1)C1CCC1 (stereo unspecified),/,/,-6,/,-15,/
O=C(CSc1nnc(-c2ccc(F)cc2)o1)Nc1ccccc1N1CCOCC1,40*,37,18,28,-14,26
COc1ccc(-n2c(C)cc(C(=O)CSc3nnc(-c4ccoc4C)n3C)c2C)cc1,40*,4,0,25,-5,19
COc1ccc(S(=O)(=O)n2nc(OC(=O)c3ccco3)cc2N)cc1,41*,-2,42,33,2,24
C/C(=N\NC(=S)NCc1ccccc1)c1ccc(Cl)s1,41*,39,-35,5,0,33*
CCCc1cc(C(=O)Nc2cccc([N+](=O)[O-])c2)cs1,41*,25,2,41,-2,31*
FC(F)(F)c1cccc(NC(=S)NCc2ccc(Cl)cc2)c1,43*,39,10,8,4,18
O=C(NC(=S)NNC(=O)c1ccccc1[N+](=O)[O-])c1ccc(Br)cc1,41*,36,13,49,-3,44*
CC[C@@H]1CC=C[C@H]2[C@H]1C(=O)N(Cc1ccccc1)[C@H]2c1ccoc1,77*,-4,/,-14,24,73*
Cc1c(C(=O)O)sc2[nH]c(=O)n(Cc3ccccc3)c(=O)c12,17,-14,3,14,8,/
Cc1occc1C(=O)NNC(=O)c1ccccc1Br,9,0,9,3,-2,/
CCCCN=c1scc(-c2ccc3c(c2)NC(=O)CO3)n1N=C1CCCC1,44*,32,/,22,-10,7
Cc1ccc(S(=O)(=O)Nc2cc3c4c(c2)CCN4C(=O)CC3)cc1,4,1,/,-1,1,/
O=C(c1ccco1)N(Cc1cccc([N+](=O)[O-])c1)c1ccc(Br)cc1,24,13,0,25,4,/
Cc1ccc2c(CC(=O)O)coc2c1C,41*,-13,26,24,5,17
CCCN(CCC)S(=O)(=O)c1ccc(NC(=O)COc2ccccc2)cc1,52*,40,4,38,0,38*
CC(C)(C)[C@H]1COC(=O)CCCC/C=C\C[C@H](CC(=O)NCCO)C(=O)N1,-11,-2,-1,-8,5,/
C/C(=N\OC(=O)c1ccc(Cl)c(Cl)c1)c1sc(C)nc1C,21,13,31,17,-1,/
Cc1ccn2cc(-c3cccc(S(=O)(=O)N4CC(C)OC(C)C4)c3)nc2c1 (stereo unspecified),41*,13,-25,30,7,8
CC(=O)N1CCN(S(=O)(=O)c2cccc(C(=O)NNC(=O)c3ccc(Br)cc3)c2)CC1,/,/,23,/,-195,/
Cn1ccsc1=NC(=O)c1ccc(S(C)(=O)=O)c([N+](=O)[O-])c1,40*,31,7,35,1,28*
CN1OC[C@@H]2CN(Cc3ccc(Cl)cc3)[C@H](c3cccc(Br)c3)C[C@@H]21,/,/,-82,/,9,/
CCOC(=O)C1=C(C)Nc2nc(SCC)nn2C1c1ccc(OC)cc1 (stereo unspecified),15,12,-10,-10,2,/
SMILES,tim10-1 inh,TIM10 inh,PfHsp90 set2,tim23-1 inh,B2AR ag,tim10-1 confirm
Cc1cccc(C)c1OCCOC(=O)c1n[nH]c2ccccc12,26,38,-36,46,-4,/
CN(C)c1nc(-c2ccccn2)nnc1-c1ccccc1,40*,-2,34,2,-18,21
O=C(Nc1cccc(C(F)(F)F)c1)C1CCCN(c2ncccn2)C1 (stereo unspecified),42*,29,/,23,-13,36*
Cc1c(C(=O)NC2CCCc3ccccc32)oc2ccccc12 (stereo unspecified),45*,35,-33,31,8,38*
CCN(C(=O)CCCCC(=O)N(CC)c1ccccc1)c1ccccc1,19,28,7,28,-1,/
Cc1ccc(SCC2(O)CCN(S(=O)(=O)c3ccc(Cl)cc3)CC2)cc1,41*,31,/,26,-1,25
C=CCn1c(CCNC(=O)c2cccs2)nnc1SCC(=O)Nc1cccc(F)c1,4,-2,16,20,-14,/
COc1ccc(NCc2nc3ccccc3n2CCOc2ccc(C)cc2)cc1,50*,17,5,49,0,29
O=C(Nc1c2c(nn1-c1ccccc1)CS(=O)(=O)C2)c1cc2ccccc2o1,24,5,5,27,3,/
N#CC1(c2ccccc2)CCN(S(=O)(=O)c2ccc(OC(F)(F)F)cc2)CC1,27,12,-15,10,-2,/
COc1ccccc1C(=O)Nc1ccccc1C(=O)N1C(C)CCCC1C (stereo unspecified),44*,8,13,28,-4,32*
O=C(O)c1cc2c(ccc3ccccc32)oc1=O,1,0,-9,10,-1,/
COc1cccc(C2C(C(=O)c3cccs3)=C(O)C(=O)N2CCN2CCOCC2)c1OC (stereo unspecified),6,-19,3,8,-4,/
CC1CN(c2nc3c(c(=O)n(Cc4ccc(Cl)cc4)c(=O)n3C)n2C)CC(C)O1 (stereo unspecified),44*,38,4,19,9,26
N#C/C(=C\c1ccc(OCc2ccc(C(=O)O)cc2)cc1)C(=O)NCc1ccccc1,22,8,-2,31,-7,/
O=C(Nc1cccc(C(=O)N2CCN(c3cccc(Cl)c3)CC2)c1)c1ccccc1,48*,36,/,31,-4,37*
O=C(NCc1ccccc1)c1nc(-c2cccs2)no1,40*,5,0,12,9,38*
CN1CC(c2ccccc2Cl)C2(COc3ccccc3C2=O)C12C(=O)Nc1ccccc12 (stereo unspecified),31,26,0,39,4,/
NS(=O)(=O)c1ccc(NC(=O)c2ccc3c(c2)CCCC3)cc1,14,5,-3,7,8,/
Cc1nn(C(=O)c2ccc3c(c2)OCO3)c(N)c1-c1ccccc1,41*,18,10,40,-3,10
CCCC1=Nc2cc(C(=O)N3CCC(C(=O)OCC)CC3)ccc2Sc2ccccc21,41*,-1,5,22,4,-12
COc1ccc(S(=O)(=O)N2CCCCC2)cc1NC(=O)C1COc2ccccc2O1 (stereo unspecified),28,18,7,32,9,/
COc1ccccc1C(CNC(=O)c1ccc(C)c(S(=O)(=O)N2CCCCC2)c1)N1CCCC1 (stereo unspecified),1,3,19,6,1,/
Cc1ccc2cccc(OCCCOc3ccccc3F)c2n1,43*,22,-10,46,11,30
